In the library only some 3.5% were active in any assay of this set; here they are far more common.
Bead autofluor: counter-screen for toxin protease inhibitors: compound fluorescence; compound autofluorescence counterscreen, microsphere flow cytometry; active compounds read high; fluorescence intensity (concentration not given with the values); 360,000 tested, 3.1% active; in the data active means fluorescence intensity above about 16000; inconclusive means no clear call, values can overlap the other calls
BoNT A protease: BoNT A light chain protease inhibition; multiplex microsphere protease substrate cleavage, flow cytometry; inhibition, % at 10 µM; 360,000 tested, 0.17% active; AID 588499; further: plate controls were buffer without enzyme for full effect and enzyme alone for no effect
Anthrax LF prot: inhibitors of Bacillus anthracis lethal factor protease. P15917. multiplex microsphere protease cleavage assay, LF. inhibition, % at 10 µM. 360,000 tested, 0.12% active; further: plate controls were buffer without enzyme for full effect and enzyme alone for no effect
Target sequence (P15917 whole entry, looked up): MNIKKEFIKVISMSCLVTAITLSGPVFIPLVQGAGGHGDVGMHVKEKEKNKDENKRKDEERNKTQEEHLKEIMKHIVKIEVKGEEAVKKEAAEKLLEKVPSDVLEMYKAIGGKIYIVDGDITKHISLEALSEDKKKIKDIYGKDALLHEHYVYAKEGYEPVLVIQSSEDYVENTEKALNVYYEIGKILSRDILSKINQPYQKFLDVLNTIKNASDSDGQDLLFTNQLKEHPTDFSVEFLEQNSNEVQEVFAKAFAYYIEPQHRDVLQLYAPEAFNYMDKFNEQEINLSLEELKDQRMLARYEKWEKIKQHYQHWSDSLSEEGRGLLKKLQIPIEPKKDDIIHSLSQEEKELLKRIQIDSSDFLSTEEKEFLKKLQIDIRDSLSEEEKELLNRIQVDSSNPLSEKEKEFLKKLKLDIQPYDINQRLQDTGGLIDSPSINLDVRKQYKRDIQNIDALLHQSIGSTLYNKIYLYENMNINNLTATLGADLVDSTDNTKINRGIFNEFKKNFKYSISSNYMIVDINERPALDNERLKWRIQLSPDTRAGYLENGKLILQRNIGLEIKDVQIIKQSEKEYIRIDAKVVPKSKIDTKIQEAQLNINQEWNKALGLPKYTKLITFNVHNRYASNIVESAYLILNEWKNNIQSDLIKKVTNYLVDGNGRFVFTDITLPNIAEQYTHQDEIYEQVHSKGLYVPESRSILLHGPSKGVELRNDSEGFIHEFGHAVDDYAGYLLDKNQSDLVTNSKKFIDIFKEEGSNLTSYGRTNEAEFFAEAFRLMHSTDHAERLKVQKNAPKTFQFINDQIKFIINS
BH1578 lux ind: quorum light induction in luxS cqsA deficient V. cholerae | activation, % at 18.7 µM | V. cholerae BH1578 lux reporter, luminescence, 6 h | 350,000 tested, 0.16% active | AID 588436; in the data active means activation mostly above about 9.7%, no sharp cut-off; inconclusive means no clear call, values can overlap the other calls; inactive means mostly below about 3.7%
BoNT-F LC inh: BoNT F light chain protease inhibition; 360,000 tested, 0.22% active; Multiplex microsphere protease cleavage assay, flow cytometry; inhibition, % at 10 µM; in the data active means inhibition above about 35%, passing the limit was not always enough; inconclusive means no clear call, values can overlap the other calls; further: plate controls were buffer without enzyme for full effect and enzyme alone for no effect
* hit, by the source's call. Unless noted, no stated cut-off is given here; in the data, active means inhibition above about 30%; inconclusive means no clear call, values can overlap the other calls; inactive means below that.

What do the screens show for `CCn1cc([N+](=O)[O-])c(C(=O)Nc2ccc(Cn3nc(C)cc3C)cc2)n1`?
Bead autofluor: 10112; BoNT A protease: 0; Anthrax LF prot: -2; BH1578 lux ind: 1; BoNT-F LC inh: -7

How did CS(=O)(=O)Nc1ccc(C(=O)NC2CCCC2)cc1 do in these assays?
Bead autofluor: 20262*; BoNT A protease: 0; Anthrax LF prot: -2; BH1578 lux ind: inactive; BoNT-F LC inh: -1

How did CCCN(CCC)S(=O)(=O)c1ccc(NC(=O)Cc2cccs2)cc1 do in these assays?
Bead autofluor: 25405*; BoNT A protease: inconclusive; Anthrax LF prot: 0; BH1578 lux ind: inactive; BoNT-F LC inh: -5

How did Cc1ccsc1C(=O)N1CCC1(C)C(=O)Nc1cccc(C#N)c1 (stereo not drawn) do in these assays?
Bead autofluor: 3644; BoNT A protease: 0; Anthrax LF prot: 2; BH1578 lux ind: -4; BoNT-F LC inh: 8

How did CCOC(=O)c1c(/N=C/c2c(O)n(-c3ccc(F)cc3)c(=S)[nH]c2=O)sc2c1CCCC2 do in these assays?
Bead autofluor: 11434; BoNT A protease: 101*; Anthrax LF prot: 56*; BH1578 lux ind: -1; BoNT-F LC inh: 43*

How did COc1ccc(-c2nnnn2C)cc1S(=O)(=O)NCCc1ccccc1 do in these assays?
Bead autofluor: 19418*; BoNT A protease: inconclusive; Anthrax LF prot: 2; BH1578 lux ind: 0; BoNT-F LC inh: 3

Results for Cc1ccccc1NC(=O)c1ccccc1O ?
Bead autofluor: 22757*; BoNT A protease: 0; Anthrax LF prot: -1; BH1578 lux ind: 0; BoNT-F LC inh: 0

How did COc1ccc(CNc2oc(-c3cccc4ccccc34)nc2C#N)cc1 do in these assays?
Bead autofluor: 19935*; BoNT A protease: -1; Anthrax LF prot: -4; BH1578 lux ind: -1; BoNT-F LC inh: -3

How did Cc1ccnc(SCC(=O)N2CCc3ccccc3C2)n1 do in these assays?
Bead autofluor: 2868; BoNT A protease: 0; Anthrax LF prot: -1; BH1578 lux ind: -1; BoNT-F LC inh: -5

What do the screens show for `CCCCn1c(SCC(=O)Nc2cc(C)on2)nc2ccccc2c1=O`?
Bead autofluor: 23871*; BoNT A protease: -2; Anthrax LF prot: -1; BH1578 lux ind: inactive; BoNT-F LC inh: -2

How did C=CCn1c(CNC(=O)c2ccco2)nnc1SCC(=O)c1ccc(F)cc1 do in these assays?
Bead autofluor: 3682; BoNT A protease: -2; Anthrax LF prot: 2; BH1578 lux ind: inactive; BoNT-F LC inh: 25

How did COc1ccc(-c2ccc3oc(-c4ccc(OC)cc4)c(-c4cc(OC)c(OC)c(OC)c4)c3c2)cc1 do in these assays?
Bead autofluor: 3868; BoNT A protease: 1; Anthrax LF prot: 8; BH1578 lux ind: inactive; BoNT-F LC inh: -1

Results for CC(C)Oc1ccc(C(=O)NCc2cccs2)cc1 ?
Bead autofluor: 23288*; BoNT A protease: inconclusive; Anthrax LF prot: 0; BH1578 lux ind: inactive; BoNT-F LC inh: -2

Results for O=C(Oc1ccc(N(Cc2cccs2)C2=NS(=O)(=O)c3ccccc32)cc1)c1ccccc1F ?
Bead autofluor: 22943*; BoNT A protease: 1; Anthrax LF prot: -2; BH1578 lux ind: -5; BoNT-F LC inh: -4

What do the screens show for `O=C(O)CNS(=O)(=O)c1ccc(F)cc1`?
Bead autofluor: 21439*; BoNT A protease: 0; Anthrax LF prot: 1; BH1578 lux ind: 0; BoNT-F LC inh: 0

How did OC(CSc1c(Cl)cccc1Cl)CN1CCN(c2ccccc2F)CC1 (stereo not drawn) do in these assays?
Bead autofluor: 20273*; BoNT A protease: 0; Anthrax LF prot: -2; BH1578 lux ind: 0; BoNT-F LC inh: -6

What do the screens show for `COc1ccccc1NC(=O)CSc1nnc(COc2ccc(Cl)cc2)o1`?
Bead autofluor: 5786; BoNT A protease: -1; Anthrax LF prot: -1; BH1578 lux ind: 0; BoNT-F LC inh: 0

How did CSc1ccc(/C=c2\s/c(=C\C(=O)C(C)(C)C)n(CC(=O)NCCC3=CCCCC3)c2=O)cc1 do in these assays?
Bead autofluor: 2691; BoNT A protease: 9; Anthrax LF prot: 5; BH1578 lux ind: inactive; BoNT-F LC inh: 5

How did O=C(c1ccc2c(=O)n(Cc3ccc(Cl)cc3)c(=S)[nH]c2c1)N1CCCC1 do in these assays?
Bead autofluor: 4933; BoNT A protease: -4; Anthrax LF prot: 1; BH1578 lux ind: 0; BoNT-F LC inh: -6

What do the screens show for `COCCOC(=O)c1c(C)oc2ccc(OCc3ccccc3)cc12`?
Bead autofluor: 1911; BoNT A protease: 0; Anthrax LF prot: -2; BH1578 lux ind: 0; BoNT-F LC inh: -6

Results for Cn1cc(Cl)c(C(=O)N/N=C/c2ccc3c4c(cccc24)CC3)n1 ?
Bead autofluor: 4230; BoNT A protease: 3; Anthrax LF prot: 0; BH1578 lux ind: 0; BoNT-F LC inh: 1
